The source of these data is PubChem BioAssay (NCI).

About 79,000 compounds went through this panel and 15% of them were active in at least one assay; those are over-represented in the sample as a whole. Values without a mark were called inactive. The source made the active and inactive calls. Rule as the data show it: active = growth inhibition above about 70%; inactive = the rest. Where a SMILES comes first, the peptide text is derived from it. Bridges are numbered along the chain shown (N, C = ends). [ ]: non-standard residue; d: D form. The star is where a group is joined. Cbz = O=C(OCc1ccccc1)*; Aib = CC(C)(N)C(=O)O; OBn = c1ccc(CO*)cc1; βAla = NCCC(=O)O

One test in a line: NCI Yeast Anticancer Drug Screen. Data for the sgs1 mgt1 strain (AID 161).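 Also: 0% = growth of cultures given vehicle only.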 The settings on record: S. cerevisiae sgs1 mgt1 strain, at 50.0 µM, hits give high values. In short, it runs like this: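 This yeast growth screen uses a strain with defined DNA-repair lesions; compound-treated growth is compared with vehicle-treated growth.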
As to `CC1(C)NC(=O)C(NC(=O)C(CC(=O)OCc2ccccc2)NC(=O)OCc2ccccc2)CCCCNC(=O)CCNC1=O` (centres undefined) (Cbz-D(OBn)K[Aib][βAla]; lactam 2-C; configuration not given here), the growth inhibition was -7.95%. On the same count and under the same terms, with `CC(=O)c1ccc2c(c1)-c1ccccc1C(=O)C2=O` the figure was 10.3%; with `Cn1c(=O)nc2n(C)c3ccccc3cc-2c1=O`, -3.95%.

For `COc1cc2c(cc1OC)C(=O)N(c1ccc(O)cc1)C2=O`, the growth inhibition was -7.8%. Consider `O=C(NNc1ccccc1)NNc1ccccc1` (tested in a mixture with another compound), for which the growth inhibition is -0.9%. The same measure, in the same setting: with `C/C(=N/NC(=O)CC#N)c1ccccc1` the figure was 16.7%; with `Cc1cc(C)n(-c2ccc([N+](=O)[O-])cn2)n1`, -1.3%; with `CC(C(=O)c1ccncc1)c1ccccn1` (centres undefined), -25.4%. The same measure, in the same setting: with `CCSc1ccc2c3c(cccc13)C(=O)N(CCc1ccccn1)C2=O` the figure was 11.8%. `O=c1cc([O-])[n+](C2OC(CO)C(O)C2O)c2sccn12` (centres undefined): the growth inhibition was 16.6%. Turning to `CC(=O)Nc1ccc2c(c1)CCCC2`, the growth inhibition is -0.8%. Turning to `CC1(C)C([N+](C)(C)C)CS1(=O)=O` (centres undefined), the growth inhibition is -13.8%. On the same count and under the same terms, with `CCc1cc(C(C)(C)C)cc(C(C)(C)C)c1O` the figure was -5.75%; with `Cc1cccc(NC(=S)NCCc2ccccn2)c1`, 17.9%; with `COC1OC2COC(c3ccccc3)OC2C(OC(C)=O)C1OS(=O)(=O)c1ccc(C)cc1` (centres undefined), -5.35%. In the case of `Cc1nc(N)c2c(n1)C(Cc1ccccc1)N(C(=O)c1ccccc1)C2` (centres undefined), the growth inhibition was -24.1%. Still for that read-out and setting: to `COC(=O)C12OCC34C(CC5C(C)=C(O)C(=O)CC5(C)C3C(O)C1O)OC(=O)C(OC(C)=O)C24` (centres undefined) belongs 80.5% (active); to `Cn1c(COC(=O)NC2CCCCC2)c(COC(=O)NC2CCCCC2)c2ccc3cc(C=O)ccc3c21`, -14.5%; to `C[Si](C)(C)Nc1ncnc2c1ncn2[Si](C)(C)C`, 21.6%. `O=[N+]([O-])c1ccc(OC(=S)N2CCOCC2)cc1`: the growth inhibition was -8.3%. With `O=C1c2ccccc2-c2cccc(I)c21`, the growth inhibition is -5.55%. Consider `CCN(CC)C(=O)c1cncc(C(N)=O)c1`, for which the growth inhibition was 28%. The same measure, in the same setting: to `CSC(=S)/C(=C/Nc1ccccn1)c1ccccc1` belongs -8.6%. In the case of `O=c1cc(-c2ccccc2)[nH]c2[nH]n(-c3ccccc3)c(=O)c12`, the growth inhibition was 24.8%.

A further test can be described thus: NCI Yeast Anticancer Drug Screen. Data for the cln2 rad14 strain (AID 165).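 Also: 0% = growth equal to vehicle treated cultures.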 Conditions: S. cerevisiae cln2 rad14 strain, at 50.0 µM, hits give high values. The method, boiled down:
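Strain: cln2 rad14 yeast, altered in cell cycle control and DNA damage repair. Read-out: growth inhibition vs vehicle.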
In the case of `CCOC(=O)C(C#N)=C1c2ccccc2Oc2ccccc21`, the growth inhibition is -46%. Take `COC(=O)C[CH2][Ge]([CH3])([CH3])[S]c1ccccc1`: the growth inhibition is 4.3%. On the same count and under the same terms, to `CN(C1c2ccccc2Oc2ccccc21)S(=O)(=O)c1ccc([N+](=O)[O-])cc1` belongs 21.8%; to `Nc1cccc2sccc12`, -4.1%. As for `Cc1ccc(OC(=O)c2cccs2)cc1`, the growth inhibition was -48.1%. The same measure, in the same setting: with `N#CN=CN1CCN(c2ccccc2)CC1` the figure was -22.6%; with `Cc1ccc(NC(=O)CN2CCCCC2)cc1`, 3.9%. As to `COc1ccc(-c2cc(-c3ccccc3)c(C#N)c(=O)n2C2OC(CO)C(O)C(O)C2O)cc1` (centres undefined), the growth inhibition is 12.8%. In the case of `Cc1cccc(C(O)(c2cccc(C)c2)C2(O)CCCCC2)c1`, the growth inhibition was 21.2%.

Take `COC(=O)c1ccccc1-n1c(-c2ccc([N+](=O)[O-])cc2)csc1=NC(=O)c1cccc([N+](=O)[O-])c1`: the growth inhibition was -1.05%. For `Cc1ccc(S(=O)(=O)NC(=O)NCc2cccc(Cl)c2)cc1`, the growth inhibition is -15.6%. Regarding `COC1OC(COS(C)(=O)=O)C2OC(C)(C)OC12` (centres undefined), the growth inhibition is 11.6%. The same measure, in the same setting: with `N#CC(c1ccccc1)N(CCCCCCN(C(=O)c1ccccc1)C(C#N)c1ccccc1)C(=O)c1ccccc1` (centres undefined) the figure was 13.1%; with `CC1(C)C(C(=O)/C=C2\Nc3ccccc3C2(C)C)=Nc2ccccc21`, -26.7%; with `O=S(=O)(c1ccccc1)N1CN(S(=O)(=O)c2ccccc2)CN(S(=O)(=O)c2ccccc2)C1`, 10.6%. Turning to `CCCCC1=CC1(C#N)[N+](=O)[O-]` (centres undefined), the growth inhibition was 21.6%. Take `CC1(C)NC(=O)C(NC(=O)C(CC(=O)OCc2ccccc2)NC(=O)OCc2ccccc2)CCCCNC(=O)CCNC1=O` (centres undefined) (Cbz-D(OBn)K[Aib][βAla]; lactam 2-C; configuration not given here): the growth inhibition is 20.4%. On to `CC(=O)c1ccc2c(c1)-c1ccccc1C(=O)C2=O`, for which the growth inhibition was -19.8%.

On to `Cn1c(=O)nc2n(C)c3ccccc3cc-2c1=O`, for which the growth inhibition was -6.85%. For `COc1cc2c(cc1OC)C(=O)N(c1ccc(O)cc1)C2=O`, the growth inhibition was 20.8%. For `O=C(NNc1ccccc1)NNc1ccccc1` (tested in a mixture with another compound), the growth inhibition is 23.8%.

For `C/C(=N/NC(=O)CC#N)c1ccccc1`, the growth inhibition is -20.6%. Regarding `Cc1cc(C)n(-c2ccc([N+](=O)[O-])cn2)n1`, the growth inhibition is -8.2%. As for `CC(C(=O)c1ccncc1)c1ccccn1` (centres undefined), the growth inhibition was -18.9%.

With `CCSc1ccc2c3c(cccc13)C(=O)N(CCc1ccccn1)C2=O`, the growth inhibition is 2.25%. In the case of `O=c1cc([O-])[n+](C2OC(CO)C(O)C2O)c2sccn12` (centres undefined), the growth inhibition is -0.5%.

`CC(=O)Nc1ccc2c(c1)CCCC2`: the growth inhibition was -71.6%. As to `CC1(C)C([N+](C)(C)C)CS1(=O)=O` (centres undefined), the growth inhibition was -11.1%. As for `CCc1cc(C(C)(C)C)cc(C(C)(C)C)c1O`, the growth inhibition was 6.05%. As for `Cc1cccc(NC(=S)NCCc2ccccn2)c1`, the growth inhibition was -10.8%. Still for that read-out and setting: with `COC1OC2COC(c3ccccc3)OC2C(OC(C)=O)C1OS(=O)(=O)c1ccc(C)cc1` (centres undefined) the figure was 3.35%; with `Cc1nc(N)c2c(n1)C(Cc1ccccc1)N(C(=O)c1ccccc1)C2` (centres undefined), -24.4%. Still for that read-out and setting: with `COC(=O)C12OCC34C(CC5C(C)=C(O)C(=O)CC5(C)C3C(O)C1O)OC(=O)C(OC(C)=O)C24` (centres undefined) the figure was 79.3% (active); with `Cn1c(COC(=O)NC2CCCCC2)c(COC(=O)NC2CCCCC2)c2ccc3cc(C=O)ccc3c21`, -3.95%; with `C[Si](C)(C)Nc1ncnc2c1ncn2[Si](C)(C)C`, -9.3%. As for `O=[N+]([O-])c1ccc(OC(=S)N2CCOCC2)cc1`, the growth inhibition was 0.15%. The same measure, in the same setting: with `O=C1c2ccccc2-c2cccc(I)c21` the figure was 6.95%.

Turning to `CCN(CC)C(=O)c1cncc(C(N)=O)c1`, the growth inhibition was 10.8%. In the case of `CSC(=S)/C(=C/Nc1ccccn1)c1ccccc1`, the growth inhibition was 15.2%.

`O=c1cc(-c2ccccc2)[nH]c2[nH]n(-c3ccccc3)c(=O)c12`: the growth inhibition is -10.2%.
